{"source": "PubChem BioAssay (NCATS)", "note": "Records with an inconclusive call do not appear. A call without a number means that no potency is given here. Active and inactive are the calls of the source. Calls come from the whole dose curve; as a rule, active = well fitted inhibition curve with a large enough effect; inconclusive = small, poorly fitted or top-dose-only effect; inactive = flat fitted curve, though single readings scatter. Bridge positions count the residues as written; N and C are the ends. Square brackets hold non-standard residues; d marks the D form. Peptide text beside a SMILES is read from it. * marks the point of attachment. Octanoyl(6-Me) = CCC(C)CCCCC(=O)*; Dab = NCC[CH](N)C(=O)O", "data": [{"test_system": "CP203", "assay": "qHTS profiling for inhibitors of Plasmodium falciparum proliferation (AID 504749); note: nearly all actives have a fitted effect of over 60% in size; note: potency is the fitted concentration of half-maximal effect", "conditions": "P. falciparum in erythrocytes, SYBR Green DNA, 72 h; series mostly up to 28.7 µM", "source_text": "NIH National Institute of Allergy and Infectious Diseases [NIAID] NIH Chemical Genomics Center [NCGC] MLPCN Grant: None Assay Provider: Xinzhuan Su, NIAID NCGC Assay Overview: Plasmodium falciparum is a virulent malarial parasite that kills 1-2 million people worldwide each year. Transmitted by mosquitoes, the sporozoite form of the parasite enters the blood stream to infect hepatocytes, where they become merozoites that infect red blood cells (erythrocytes). Within erythrocytes, merozoites begin a […] cycle of growth and division, after which the parasite is released to infect new red blood cells. Gametocytes, which form within erythrocytes as well, circulate in the bloodstream and are ingested by the mosquito, thereby completing the life cycle. To profile malarial isolates for differential chemical responses and to identify inhibitors of malarial growth, an assay that measures P. falciparum growth and replication within erythrocytes was employed. This assay uses a DNA binding fluorescent dye (SYBR Green) to detect parasite DNA following cell lysis. Because mature erythrocytes lack DNA, only Plasmodium-derived DNA is detected.\nNCGC Assay Protocol Summary: The SYBR Green viability assay was adapted from a method described previously (Plouffe et al., 2008). For screening 3 ul culture medium was dispensed into 1536 well black clear bottom plates (Aurora Biotechnologies) using a Multidrop Combi (Thermo Fisher Scientific Inc.), 23 nL compounds in DMSO were added by a pin tool (Kalypsys), and 5 ul of erythrocytes infected with P. falciparum (0.3% parasitemia, 2.5% hematocrit final concentration) were added. The plates were incubated at 37 C in a humidified incubator in 5% CO2 for 72 h, and 2 ul lysis buffer (20 mM Tris HCl, 10 mM EDTA, 0.16% saponin, 1.6% triton X, 10X SYBR Green I supplied as 10,000X […] by Invitrogen) was added to each well. The plates were mixed for 25 sec with gentle shaking and incubated overnight at room temperature in the dark. The following morning, fluorescence intensity at 485(14) nm excitation and 535(25) nm emission wavelengths was measured on an EnVision (Perkin Elmer) plate reader. Plate reads were normalized relative to the control inhibitor (0.29 uM artemisinin) and vehicle (DMSO) wells present on each plate and then corrected by an algorithm using vehicle-only control plates at the beginning and end of the compound plate stack.", "values": [{"smiles": "Nc1nc(Cl)nc2c1ncn2C1CC(O)C(CO)O1", "note": "(stereo not drawn)", "Potency": "inactive"}, {"smiles": "C=C[C@]1(C)C[C@@H](OC(=O)CSCCN(CC)CC)[C@]2(C)C(C)CC[C@]3(CCC(=O)[C@H]32)[C@@H](C)[C@@H]1O", "note": "(stereo partly drawn)", "Potency": "13.5 µM (active)"}, {"smiles": "CN1CC[C@H](CN2c3ccccc3Sc3ccccc32)C1", "Potency": "9.53 µM (active)"}, {"smiles": "CC(C)CN(C[C@@H](OP(=O)(O)O)[C@H](Cc1ccccc1)NC(=O)O[C@@H]1CCOC1)S(=O)(=O)c1ccc(N)cc1", "Potency": "inactive"}, {"smiles": "O=NCc1ccc([N+](=O)[O-])o1", "Potency": "inactive"}, {"smiles": "CCC(C)n1ncn(-c2ccc(N3CCN(c4ccc(OCC5COC(Cn6cncn6)(c6ccc(Cl)cc6Cl)O5)cc4)CC3)cc2)c1=O", "note": "(stereo not drawn)", "Potency": "inactive"}, {"smiles": "CC1CCC(C(C)C)C(OC(=O)c2ccccc2O)C1", "note": "(stereo not drawn)", "Potency": "inactive"}, {"smiles": "CO/N=C(/C(=O)N[C@@H]1C(=O)N2C(C(=O)O)=CCS[C@H]12)c1csc(N)n1", "Potency": "inactive"}, {"smiles": "CCN1/C(=C/C=C/C=C/c2sc3ccccc3[n+]2CC)Sc2ccccc21", "Potency": "6.75 µM (active)"}, {"smiles": "CC1(C)S[C@@H]2[C@H](NC(=O)COc3ccccc3)C(=O)N2[C@H]1C(=O)O", "Potency": "inactive"}, {"smiles": "C/C=C\\c1ccc(OC)cc1", "Potency": "inactive"}, {"smiles": "Cc1cc(CC(C)CC(C)(C)C)n(O)c(=O)c1", "note": "(stereo not drawn)", "Potency": "3.38 µM (active)"}, {"smiles": "CN(C)CCCCCCN(C)C", "Potency": "inactive"}, {"smiles": "CC(=O)OC1CC2CCC1(C)C2(C)C", "note": "(stereo not drawn)", "Potency": "inactive"}, {"smiles": "NC1=NC(S)C2N=CN=C2N1", "note": "(stereo not drawn)", "Potency": "inactive"}, {"smiles": "CC(=O)O[C@@]12CO[C@@H]1C[C@H](O)[C@@]1(C)C(=O)[C@H](O)C3=C(C)[C@@H](OC(=O)C(O)[C@@H](NC(=O)OC(C)(C)C)c4ccccc4)C[C@@](O)([C@@H](OC(=O)c4ccccc4)[C@H]21)C3(C)C", "note": "(stereo partly drawn)", "Potency": "0.0536 µM (active)"}, {"smiles": "CCC(C)CCCCC(=O)NC(CCN)C(=O)NC(C(=O)NC(CCN)C(=O)NC1CCNC(=O)C(C(C)O)NC(=O)C(CCN)NC(=O)C(CCN)NC(=O)C(CC(C)C)NC(=O)C(Cc2ccccc2)NC(=O)C(CCN)NC1=O)C(C)O", "note": "(stereo not drawn) ({Octanoyl(6-Me)}-[Dab]T[Dab][Dab][Dab]FL[Dab][Dab]T; lactam 4-C; configuration not given here)", "Potency": "inactive"}, {"smiles": "C1OCOCO1", "Potency": "inactive"}]}]}
